# Experimental data taken from the supplement of paper PMC10338343.
# ± gives the standard deviation.
# System: EfPiwi piRISC loaded with L1MC piRNA (26 nt)
# Assay: pre-steady-state target cleavage rate (min^-1); auxiliary factor: 500 nM Ephydatia muelleri Gtsf1; guide: L1MC piRNA 5'p-UAACUAAAUACUAUGCAAGCUGUAGG; MIWI and MILI are mouse PIWI proteins and EfPiwi is from a freshwater sponge; tags in brackets are library labels; higher = faster piRNA-guided slicing of the target
# Summary of the method: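 Cleave-'n-Seq: 1 nM active affinity-purified piRISC with one synthetic guide and 0.1 nM transcribed, DNA-blocked target RNA library were mixed, with or without 500 nM GTSF1 partner protein, in HEPES–potassium acetate buffer at 33 °C for 0–8 or 0–960 min. Uncleaved targets were sequenced and normalised to depth and to weakly complementary targets, three trials were pooled, and k3 was capped at 0.0001 min^-1. The pre-steady-state cleavage rate was fitted […].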
row,Sequence,pre-steady-state target cleavage rate
1,UCCUCCUACAGCAUGCAUACUAUUUAGUUA,0.00724 ± 0.0028
2,UCCUGGAUGAGCUAGCAUAGUAUUUAGAAA,0.00297 ± 0.0019
3,UCCUGGAUGUGCUAGCAUAGUAUUUAGUUA,0.00573 ± 0.0027
4,UCCUGGAACAGCUUGGAAAGUAUUUAGUUA,0.0164 ± 0.0053
5,UCCUGGAUGUGCGUUGCAUAGUAUUUAGUUA,0.00539 ± 0.0024
6,UCCUCCUACAGCUUGCAUAGUAUUAACAAA,0.00454 ± 0.0033
7,UCCUGGAUGUCGAACGUCAGUAUUUAGUUA,< 0.0001
8,UCCUGGAACAGCUUGGAUAGUAUUUACAAA,0.00254 ± 0.0019
9,UCCUGGAUCACCUAGCAUAGUAUUUAGUUA,0.00614 ± 0.004
10,UCCUGGAUGUCGAUGCUUAGAAUUUAGUUA,< 0.0001
11,UCCUCCUACAGCUUGCAUAGUAUUUAGCUA,0.00335 ± 0.0016
12,UCCUGCUACAGCUUCCAUAGUAUUUAGAAA,0.00349 ± 0.0019
13,UCCUGGAUGUCGAACCAUAGUAUCUUAGUUA,< 0.0001
14,UCCUGGAUGUCGAACGUAUCUAUUUAGAAA [g4:g10:cont:t1A],< 0.0001
15,UCCUGCAACACCUUGCAUAGUAUUUAGUUA,0.0123 ± 0.0034
16,UCCUGCUAGAGCUUGCUUAGUAUUUAGUUA,0.00554 ± 0.002
17,UCCUGCUAGUGCUUGCAUAGUAUUUAGUAA,0.00297 ± 0.0015
18,UCCUGGAUGUGCUUCCAUAGUAUUUAGAAA,0.00625 ± 0.0039
19,UCCUGGAACAGCUUGCAUAGUAUUUACGUUA,0.00579 ± 0.0024
20,UCCUGGAUGUCGUUGGUAAGUAUUUAGUUA,< 0.0001

row,Sequence,pre-steady-state target cleavage rate
1,UCCUCCUACAGCUUCCAUAGUAUUUACAAA,0.00265 ± 0.0026
2,UCCUGCUAGUCCUUGCAUAGUAUUUAGAAA,0.00294 ± 0.0025
3,UCCUGGAUGUCGAACGUUAGUAUUUAGAUA,< 0.0001
4,UCCUGGAACAGCUUGCAUAGUAUUUCGUUA,0.0025 ± 0.0013
5,UCCUGCUACCGCUUGCAUAGUAUUUAGUUA,0.0156 ± 0.005
6,UCCUGGAUGUCGAACGUAUCUAUUAUCUUA,< 0.0001
7,UCCUGGUACAGCUUCCAUAGUAUUUAGAUA,0.00221 ± 0.0016
8,UCCUGGAUGUCGAACGAUAGUAUUUAGGUA,< 0.0001
9,UCCUGGAUGUCGAACGAUAGUAUUAUAGUUA,< 0.0001
10,UCCUGCUACUGCUUGCAUUGUAUUUAGUUA,0.00835 ± 0.0023
11,UCCUGGAUGUCGAAGCAUACUAUUUUGUUA,< 0.0001
12,UCCUCCUACAGCUUGCAUAGUAUCUAGUUA,0.00718 ± 0.0032
13,UCCUGCUACAGCGUUGCAUAGUAUUUAGUUA,0.0103 ± 0.0024
14,UCCUGCUACAGCUUGCAUAGUUAUUAGUAA,0.00306 ± 0.0017
15,UCCUCCUACAGGUUGCAUAGUAAUUAGUUA,0.0115 ± 0.0031
16,UCCUGGAUCAGUUGCAUAGUAUUUAGUUA,0.0258 ± 0.0051
17,UCCUGGAACAGCUUGCAUAGUAUUUACAAA,0.00238 ± 0.0019
18,UCCUGGAUGUCGAUGCAAAGUAUUUUGUUA,< 0.0001
19,UCCUGGAUGUCGAACGUAAGUAUUUAAUUA,< 0.0001
20,UCCUGGAUGAGCUUGCAUAGUAUCUUAGUUA,0.0147 ± 0.005
